The values that follow come from PubChem BioAssay (NCATS).

The structures appear in SMILES notation. Several values for one entry are separate records, joined by “and”; a condition that tells them apart may be missing. Equal entries are not always repeated. Inconclusive results are not listed. Entries that show only a call come without a potency. Values without a mark were called inactive. Activity calls are given as the source filed them. Unless noted, calls come from the whole dose curve.

Sequence of Estrogen receptor (Homo sapiens) (P03372 whole entry, looked up): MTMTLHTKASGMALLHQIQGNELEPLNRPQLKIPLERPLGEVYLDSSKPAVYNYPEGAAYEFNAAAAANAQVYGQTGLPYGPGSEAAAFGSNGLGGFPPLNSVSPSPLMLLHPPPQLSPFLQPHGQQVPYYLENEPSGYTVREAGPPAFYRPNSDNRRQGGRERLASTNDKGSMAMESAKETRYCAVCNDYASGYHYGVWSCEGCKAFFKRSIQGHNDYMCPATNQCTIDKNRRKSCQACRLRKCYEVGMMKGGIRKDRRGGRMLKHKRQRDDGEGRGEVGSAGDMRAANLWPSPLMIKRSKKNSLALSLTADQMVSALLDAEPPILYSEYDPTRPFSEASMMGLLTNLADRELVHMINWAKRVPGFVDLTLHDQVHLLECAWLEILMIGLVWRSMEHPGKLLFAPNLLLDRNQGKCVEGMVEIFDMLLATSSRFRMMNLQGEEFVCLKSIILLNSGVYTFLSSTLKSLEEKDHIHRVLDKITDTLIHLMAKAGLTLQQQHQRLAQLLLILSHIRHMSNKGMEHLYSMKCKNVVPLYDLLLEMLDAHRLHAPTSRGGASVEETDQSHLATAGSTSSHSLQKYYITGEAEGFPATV
Sequence of Bile acid receptor (Homo sapiens) (Q96RI1 whole entry, looked up): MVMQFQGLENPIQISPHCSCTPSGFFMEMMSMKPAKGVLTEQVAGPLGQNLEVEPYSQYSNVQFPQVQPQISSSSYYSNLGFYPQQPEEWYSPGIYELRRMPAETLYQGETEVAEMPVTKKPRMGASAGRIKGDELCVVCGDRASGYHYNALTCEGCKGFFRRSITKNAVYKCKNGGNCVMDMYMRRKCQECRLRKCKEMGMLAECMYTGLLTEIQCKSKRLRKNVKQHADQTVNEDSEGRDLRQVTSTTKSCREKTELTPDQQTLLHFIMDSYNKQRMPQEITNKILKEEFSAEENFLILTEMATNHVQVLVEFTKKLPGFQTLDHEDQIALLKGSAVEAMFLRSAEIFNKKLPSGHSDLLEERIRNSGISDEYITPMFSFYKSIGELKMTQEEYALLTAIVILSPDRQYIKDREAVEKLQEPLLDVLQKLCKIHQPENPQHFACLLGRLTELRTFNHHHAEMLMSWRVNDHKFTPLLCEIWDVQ
Sequence of Glucocorticoid receptor (Homo sapiens) (P04150 whole entry, looked up): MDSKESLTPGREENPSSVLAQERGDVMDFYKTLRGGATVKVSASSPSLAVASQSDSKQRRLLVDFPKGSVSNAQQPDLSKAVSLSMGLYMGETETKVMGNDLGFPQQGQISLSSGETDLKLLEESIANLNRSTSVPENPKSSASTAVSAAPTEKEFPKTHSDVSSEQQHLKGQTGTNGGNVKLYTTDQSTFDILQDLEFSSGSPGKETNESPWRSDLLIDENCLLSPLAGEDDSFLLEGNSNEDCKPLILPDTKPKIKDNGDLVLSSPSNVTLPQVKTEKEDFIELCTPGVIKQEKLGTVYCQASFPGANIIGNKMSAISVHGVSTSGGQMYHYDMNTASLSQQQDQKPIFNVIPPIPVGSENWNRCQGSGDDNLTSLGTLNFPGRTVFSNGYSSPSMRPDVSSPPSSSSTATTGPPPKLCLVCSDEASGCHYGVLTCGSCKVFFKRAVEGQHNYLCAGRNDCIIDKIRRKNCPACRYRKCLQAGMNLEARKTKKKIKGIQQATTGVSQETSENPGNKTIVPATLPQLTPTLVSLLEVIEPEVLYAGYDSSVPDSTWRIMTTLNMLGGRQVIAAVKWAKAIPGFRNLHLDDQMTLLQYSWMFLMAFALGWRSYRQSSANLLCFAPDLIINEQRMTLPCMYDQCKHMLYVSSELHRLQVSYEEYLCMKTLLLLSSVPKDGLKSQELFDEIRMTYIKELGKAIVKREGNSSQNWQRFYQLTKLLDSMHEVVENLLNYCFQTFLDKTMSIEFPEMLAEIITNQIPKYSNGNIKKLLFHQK

Tested on in one assay: not listed separately
As to the kind of experiment: qHTS Assay for Identification of Small Molecule Inducers of Hypoxia Response (AID 2120; active = well fitted curve in the direction sought with a large enough effect in the signal ratio, with a control signal flat, not every such curve was filed as active; the % refers to the signal ratio). As to conditions: hypoxia response reporter cells, beta-lactamase ratio readout; series mostly up to 104 µM. An outline of the steps: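 HRE-beta-lactamase reporter in CellSensor HRE-bla ME-180 cells, 2500 cells/well in Opti-MEM with 0.5% dialyzed FBS; compounds tested as titration series, 17 h at 37 degrees C. CCF4 substrate 2.5 h at room temperature; AC50 from 460/530 nm ratio.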
A general note: In qHTS, concentration-response curves come from the screen itself.
Regarding `CCNc1nc(Cl)nc(NC(C)C)n1`, the outcome was inactive.
Still for that read-out and setting: the entry for `ClC1=C(Cl)C2(Cl)C3C4CC(C5OC45)C3C1(Cl)C2(Cl)Cl` (stereo not given) is “inactive”; for `CCOCN(C(=O)CCl)c1c(C)cccc1CC` it is “inactive”.
Still for that read-out and setting: the entry for `ClC(Cl)=C(c1ccc(Cl)cc1)c1ccc(Cl)cc1` is “inactive”; for `ClC1=C(Cl)C2(Cl)C3C4C=CC(C4)C3C1(Cl)C2(Cl)Cl` (stereo not given) it is “inactive”.
Same read-out and setting: the entry for `O=C(O)COc1ccc(Cl)cc1Cl` is “inactive”; for `COC(=O)NC(=S)Nc1ccccc1NC(=S)NC(=O)OC` it is “inactive”; for `C/C=C/c1ccc2c(c1)OCO2` it is “inactive”.
With `COP(=S)(OC)Oc1ccc([N+](=O)[O-])cc1`, the outcome was inactive.
For the compound `O=S1OCC2C(CO1)C1(Cl)C(Cl)=C(Cl)C2(Cl)C1(Cl)Cl` (stereo not given), the result was inactive.
Regarding `C=CCc1ccc(OC)cc1`, the outcome was inactive.
For the compound `ClC1=C(Cl)C2(Cl)C3C(Cl)C=CC3C1(Cl)C2(Cl)Cl` (stereo not given), the outcome was inactive.
Still for that read-out and setting: as for `CNC(=O)O/N=C/C(C)(C)SC`, the entry is “inactive”.
On the same count and under the same terms, as for `c1ccc(N=Nc2ccccc2)cc1`, the entry is “inactive”; as for `CCc1cccc(CC)c1N(COC)C(=O)CCl`, “inactive”.

The target of a further assay is Ubiquitin carboxyl-terminal hydrolase 1 (Homo sapiens) (UniProt O94782). As to the kind of experiment: Inhibitors of USP1/UAF1: Pilot qHTS (AID 504865; active = well fitted inhibition curve with a large enough effect;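 note: rhodamine fluorescence freed from ubiquitin-rhodamine substrate followed over time; top concentration of the series differs between compounds; nearly all actives have a fitted effect of over 35% in size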). The note with it: purified USP1/UAF1, Ub-rhodamine cleavage fluorescence; series mostly up to 114 µM. An outline of the steps: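 Enzyme-free wells gave the negative control, while test wells held 1nM USP1/UAF1 preincubated with compound for 15 min at room temperature. Ub-Rho at 150nM final started the reaction, and fluorescence at 480/540 nm was recorded kinetically.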
Sequence of Ubiquitin carboxyl-terminal hydrolase 1 (Homo sapiens) (O94782 whole entry, looked up): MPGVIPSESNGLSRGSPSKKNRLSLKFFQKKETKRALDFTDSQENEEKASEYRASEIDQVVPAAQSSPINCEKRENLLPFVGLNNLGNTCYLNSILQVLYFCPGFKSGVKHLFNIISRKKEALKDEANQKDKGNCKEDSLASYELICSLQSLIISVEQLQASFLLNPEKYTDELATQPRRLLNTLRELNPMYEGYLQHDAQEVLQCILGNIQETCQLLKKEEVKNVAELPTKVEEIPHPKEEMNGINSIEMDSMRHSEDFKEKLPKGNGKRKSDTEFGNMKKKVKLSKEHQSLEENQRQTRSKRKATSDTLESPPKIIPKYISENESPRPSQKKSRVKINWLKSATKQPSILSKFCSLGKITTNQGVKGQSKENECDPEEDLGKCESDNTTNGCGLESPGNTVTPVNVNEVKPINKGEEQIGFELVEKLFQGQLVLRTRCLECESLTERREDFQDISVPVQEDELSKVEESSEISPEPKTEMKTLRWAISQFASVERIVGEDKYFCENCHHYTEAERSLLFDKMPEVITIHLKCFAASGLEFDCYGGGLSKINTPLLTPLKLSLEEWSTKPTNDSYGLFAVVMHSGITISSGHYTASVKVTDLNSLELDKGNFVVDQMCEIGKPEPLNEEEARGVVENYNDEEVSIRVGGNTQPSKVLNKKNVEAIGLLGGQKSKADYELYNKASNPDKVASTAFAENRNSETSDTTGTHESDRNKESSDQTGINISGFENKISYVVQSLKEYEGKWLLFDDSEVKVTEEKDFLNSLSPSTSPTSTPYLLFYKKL
Consider `C[N+]1([O-])[C@@H]2CC(OC(=O)[C@@H](CO)c3ccccc3)C[C@@H]1[C@H]1O[C@H]12` (stereo not given in full), for which the Potency result is “inactive”.
Same read-out and setting: as for `CCNc1nc(Cl)nc(NC(C)C)n1`, the entry is “inactive”; as for `CCOCN(C(=O)CCl)c1c(C)cccc1CC`, “inactive”; as for `ClC(Cl)=C(c1ccc(Cl)cc1)c1ccc(Cl)cc1`, “inactive”.
Take `ClC1=C(Cl)C2(Cl)C3C4C=CC(C4)C3C1(Cl)C2(Cl)Cl` (stereo not given): the Potency entry is “inactive”.
Regarding `O=C(O)COc1ccc(Cl)cc1Cl`, the Potency entry is “inactive”.
With `COC(=O)NC(=S)Nc1ccccc1NC(=S)NC(=O)OC`, the Potency result is “inactive”.
The same measure, in the same setting: the entry for `C/C=C/c1ccc2c(c1)OCO2` is “inactive”; for `O=S1OCC2C(CO1)C1(Cl)C(Cl)=C(Cl)C2(Cl)C1(Cl)Cl` (stereo not given) it is “inactive”; for `C=CCc1ccc(OC)cc1` it is “inactive”.
The same measure, in the same setting: as for `ClC1=C(Cl)C2(Cl)C3C(Cl)C=CC3C1(Cl)C2(Cl)Cl` (stereo not given), the entry is “inactive”; as for `CNC(=O)O/N=C/C(C)(C)SC`, “inactive”.
The same measure, in the same setting: the entry for `c1ccc(N=Nc2ccccc2)cc1` is “inactive”; for `CCc1cccc(CC)c1N(COC)C(=O)CCl` it is “inactive”.

A further assay concerns the target Estrogen receptor (Homo sapiens) (UniProt P03372). In words: qHTS assay for small molecule antagonists of estrogen receptor alpha signaling (AID 588513; active = well fitted curve in the direction sought with a large enough effect in the signal ratio, with a control signal flat, not every such curve was filed as active; the % refers to the signal ratio). As to conditions: ER-alpha-UAS-bla HEK293, beta-lactamase ratio, antagonist mode; series mostly up to 76.9 µM. In outline:
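Antagonist-mode qHTS in ER-alpha-UAS-bla HEK 293 cells: compound titration, 0.5nM estradiol for 18 h, CCF4 fluorescence, Hill-derived IC50.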
Consider `CCNc1nc(Cl)nc(NC(C)C)n1`, for which the Potency result is “inactive”.
On to `ClC1=C(Cl)C2(Cl)C3C4CC(C5OC45)C3C1(Cl)C2(Cl)Cl` (stereo not given), for which the Potency result is “inactive”.
The same measure, in the same setting: as for `ClC(Cl)=C(c1ccc(Cl)cc1)c1ccc(Cl)cc1`, the entry is “inactive”.
The same measure, in the same setting: as for `ClC1=C(Cl)C2(Cl)C3C4C=CC(C4)C3C1(Cl)C2(Cl)Cl` (stereo not given), the entry is “inactive”; as for `COC(=O)NC(=S)Nc1ccccc1NC(=S)NC(=O)OC`, “inactive”.
With `COP(=S)(OC)Oc1ccc([N+](=O)[O-])cc1`, the Potency result was “inactive”.
The same measure, in the same setting: the entry for `O=S1OCC2C(CO1)C1(Cl)C(Cl)=C(Cl)C2(Cl)C1(Cl)Cl` (stereo not given) is “inactive”; for `ClC1=C(Cl)C2(Cl)C3C(Cl)C=CC3C1(Cl)C2(Cl)Cl` (stereo not given) it is “inactive”; for `CNC(=O)O/N=C/C(C)(C)SC` it is “inactive”.
As to `CCc1cccc(CC)c1N(COC)C(=O)CCl`, the Potency entry is “inactive”.

For another assay the target is unchanged. In words: qHTS assay for small molecule agonists of estrogen receptor alpha signaling (AID 588514). Note: nearly all actives have a fitted effect of over 70% in size. Note: potency is the fitted concentration of half-maximal effect. As to conditions: ER-alpha-UAS-bla HEK293, beta-lactamase ratio, 18 h; series mostly up to 76.8 µM. In outline:
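ER-alpha-UAS-bla GripTite HEK 293 cells in medium with 2% charcoal/dextran-treated FBS were treated with compound titrations at 37 C for 18 hrs; beta-lactamase reporter read by CCF4 fluorescence after 2 hrs at RT.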
`CCNc1nc(Cl)nc(NC(C)C)n1`: the Potency entry is “inactive”.
Same read-out and setting: as for `ClC(Cl)=C(c1ccc(Cl)cc1)c1ccc(Cl)cc1`, the entry is “inactive”; as for `COC(=O)NC(=S)Nc1ccccc1NC(=S)NC(=O)OC`, “inactive”.
Same read-out and setting: the entry for `COP(=S)(OC)Oc1ccc([N+](=O)[O-])cc1` is “inactive”; for `O=S1OCC2C(CO1)C1(Cl)C(Cl)=C(Cl)C2(Cl)C1(Cl)Cl` (stereo not given) it is 1.41 µM (active); for `CNC(=O)O/N=C/C(C)(C)SC` it is “inactive”.

A further assay concerns the target Bile acid receptor (Homo sapiens) (UniProt Q96RI1). As to the kind of experiment: qHTS assay for small molecule antagonists of farnesoid X receptor signaling (AID 588526). As to conditions: HEK293T FXR-UAS-bla, beta-lactamase ratio, antagonist mode; series mostly up to 76.7 µM. An outline of the steps:
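Beta-lactamase reporter antagonist mode: HEK293T FXR-UAS-bla cells, titrated compound, CDCA stimulation, 16 h 37 C, CCF4 dye 2 h RT. Data normalized to CDCA 50 uM and DMSO; Hill-fit IC50.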
For the compound `ClC(Cl)=C(c1ccc(Cl)cc1)c1ccc(Cl)cc1`, the outcome was inactive.
Still for that read-out and setting: as for `COC(=O)NC(=S)Nc1ccccc1NC(=S)NC(=O)OC`, the entry is “inactive”; as for `COP(=S)(OC)Oc1ccc([N+](=O)[O-])cc1`, “inactive”.
On the same count and under the same terms, the entry for `CNC(=O)O/N=C/C(C)(C)SC` is “inactive”; for `CCc1cccc(CC)c1N(COC)C(=O)CCl` it is “inactive”.

The target is the same in the next assay. As to the kind of experiment: qHTS assay for small molecule agonists of farnesoid X receptor signaling (AID 588527). The note with it: HEK293T FXR-UAS-bla, beta-lactamase ratio, 16 h; hits give high values. An outline of the steps: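 Agonist-mode beta-lactamase reporter in GeneBLAzer FXR-UAS-bla HEK293T cells, titration up to 92 uM, 16 h exposure at 37 C, CCF4 fluorescence. Response scaled to DMSO (0%) and 100 uM chenodeoxycholic acid (100%), then Hill-fitted for EC50 and efficacy.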
For the compound `O=S1OCC2C(CO1)C1(Cl)C(Cl)=C(Cl)C2(Cl)C1(Cl)Cl` (stereo not given), the activation is 2.02%.
On the same count and under the same terms, the figure for `CNC(=O)O/N=C/C(C)(C)SC` is 1.35% and 5.69% and 1.03%; for `CCc1cccc(CC)c1N(COC)C(=O)CCl` it is -2.1%.

The target in the next assay is Glucocorticoid receptor (Homo sapiens) (UniProt P04150). As to the kind of experiment: qHTS assay for small molecule agonists of glucocorticoid receptor signaling (AID 588532; active = well fitted curve in the direction sought with a large enough effect in the signal ratio, with a control signal flat; the % refers to the signal ratio). The note with it: HeLa MMTV-bla, beta-lactamase ratio, agonist, 18 h; hits give high values; percent of dexamethasone control, DMSO zero. In outline:
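Using MMTV-bla HeLa cells in medium with 1% stripped FBS and 25 mM HEPES, compounds were titrated and incubated overnight-length (18 h). Beta-lactamase cleavage of CCF4 was quantified by dual-emission fluorescence.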
Consider `CCNc1nc(Cl)nc(NC(C)C)n1`, for which the activation was -2.38% and -6.25%.
Take `ClC1=C(Cl)C2(Cl)C3C4CC(C5OC45)C3C1(Cl)C2(Cl)Cl` (stereo not given): the activation is -5.87%.
On to `CCOCN(C(=O)CCl)c1c(C)cccc1CC`, for which the activation was 5.28% and 1.08%.
Same read-out and setting: as for `ClC(Cl)=C(c1ccc(Cl)cc1)c1ccc(Cl)cc1`, the figure is 4.56% and 6.94% and 2.36%; as for `ClC1=C(Cl)C2(Cl)C3C4C=CC(C4)C3C1(Cl)C2(Cl)Cl` (stereo not given), 16.6%.
`O=C(O)COc1ccc(Cl)cc1Cl`: the activation was -2.35% [middle of 4 runs].
For the compound `COC(=O)NC(=S)Nc1ccccc1NC(=S)NC(=O)OC`, the activation was 7.06% and -4.28%.
The same measure, in the same setting: the figure for `O=S1OCC2C(CO1)C1(Cl)C(Cl)=C(Cl)C2(Cl)C1(Cl)Cl` (stereo not given) is 7.98%; for `ClC1=C(Cl)C2(Cl)C3C(Cl)C=CC3C1(Cl)C2(Cl)Cl` (stereo not given) it is 0.68%; for `CNC(=O)O/N=C/C(C)(C)SC` it is -4.75% and -0.357% and -10.4%.
Same read-out and setting: the figure for `c1ccc(N=Nc2ccccc2)cc1` is 3.39%; for `CCc1cccc(CC)c1N(COC)C(=O)CCl` it is 0.967% and -3.2%.
